In PubChem BioAssay:
A number with no mark means an inactive call. The rule behind the calls is not given here.

The molecules below were run against Pantothenate synthetase (Mycobacterium tuberculosis (strain ATCC 25618 / H37Rv)) (UniProt P9WIL5) (assay: Coupled enzyme confirmation of inhibitors against recombinant Mtb PanC (AID 375;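 note: 0% = full reaction with vehicle and 100% = no enzyme background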)). Conditions: coupled enzyme assay; at 10 µM, stronger effect = higher value.
Pantothenate synthetase (Mycobacterium tuberculosis (strain ATCC 25618 / H37Rv)), sequence (P9WIL5 whole entry, looked up): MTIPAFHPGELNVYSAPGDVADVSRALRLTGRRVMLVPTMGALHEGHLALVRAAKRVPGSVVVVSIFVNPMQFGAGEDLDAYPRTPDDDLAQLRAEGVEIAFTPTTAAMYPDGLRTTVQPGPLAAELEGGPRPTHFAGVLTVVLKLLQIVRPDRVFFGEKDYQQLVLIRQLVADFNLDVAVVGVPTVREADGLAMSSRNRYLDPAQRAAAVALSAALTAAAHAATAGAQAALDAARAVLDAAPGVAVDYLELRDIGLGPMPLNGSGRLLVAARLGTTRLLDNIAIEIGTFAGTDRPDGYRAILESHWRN
`COC(=O)CSc1nnc(-c2ccncc2)o1` showed an inhibition of 0%.
With `Cn1c(=O)cc(OCCCC(=O)N2CCCCC2)c2ccccc21` the inhibition was 0%.
With `COCCCN(C)C1CCN(C(=O)Nc2ccc(F)cc2)CC1` the inhibition was 0%.
In the case of `Cc1cn([C@H]2C[C@H](N=[N+]=[N-])[C@@H](CO)O2)c(=O)[nH]c1=O`, the inhibition is reported as 0%.
Work on `CCCCOc1ccc(-c2nnn(CC(=O)NCc3ccco3)n2)cc1` yielded an inhibition of 0%.
For `O=C(O)c1cc2cc(F)ccc2[nH]1`, the inhibition was 2%.
Molecule `COc1ccc(-c2nnc(SCCC(=O)O)n2-c2ccccc2)cc1` has an inhibition of 0%.
`COc1ccc(S(=O)(=O)N(CC(=O)N2CCN(c3ccccc3OC)CC2)c2ccccc2)cc1` was tested, and the inhibition was 0%.
Work on `CCOc1ccc(-c2nnc3sc(-c4c(OC)cccc4OC)nn23)cc1` yielded an inhibition of 0%.
Molecule `CC1(C)CC(=O)C(C=NCC2CCNCC2)=C(O)C1` has an inhibition of 2%.
`Cc1ccc(/C(O)=C2\C(=O)C(=O)N(CCCN(C)C)C2c2ccccn2)cc1` (configuration not stated) was tested, and the inhibition was 1%.
Work on `Cc1ccc(C)c2[nH]c(=O)c(CCNC(=O)CC(C)(C)C)cc12` yielded an inhibition of 4%.
With `CCOc1ccccc1N(C(=O)Cn1nnnc1-c1ccc(C)o1)C(CC)C(=O)NC(C)(C)C` (configuration not stated) the inhibition was 0%.
`COc1ccc(C2CC(c3ccc(C)cc3)Nc3ncnn32)cc1` (configuration not stated) showed an inhibition of 0%.
Work on `COc1ccc(-n2nnnc2SCC(=O)N2CCOCC2)cc1` yielded an inhibition of 3%.
For `CCn1cc(C2=NOC(C(=O)Nc3c(C)nn(Cc4ccc(F)cc4)c3C)C2)c(C)n1` (configuration not stated), the inhibition was 0%.
In the case of `COC(=O)C1=CN(C)C=C(C(=O)OC)C1c1ccc(O)c(OC)c1`, the inhibition is reported as 0%.
